Measurements: PubChem BioAssay AID1159580 (chemical genetic matrix, 2015)
Out of some 5,500 compounds screened, about 2,000 (36%) were called active. Another 18% or so got no clear call; they are omitted. Some of the results follow. Unmarked numbers belong to inactive results. Cut-off read from the data, not from the text of the source: active = normalized growth mostly below about 0.91 (no sharp cut-off); inconclusive = no clear call, values can overlap the other calls; inactive = mostly above about 0.92.

Assay: chemical genetic growth profiling, strain panel (AID 1159580);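 note: tested at 20 µM; growth read once vehicle control cultures reached saturation at 30 °C; 1 = growth at the plate median or of vehicle wells; lower values mean less growth of the strain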
Conditions: S. cerevisiae deletion strains, growth OD

CCCCCCCCCCCCCc1ccco1
normalized growth (locus YAL021C, strain ccr4, active compounds read low): 1.01 | normalized growth (locus YAL026C, strain drs2, active compounds read low): 0.976 | normalized growth (locus YAL030W, strain snc1, active compounds read low): 0.991 | normalized growth (locus YBL061C, strain skt5, active compounds read low): 0.979 | normalized growth (locus YBR009C, strain hhf1, active compounds read low): 0.825 (active) | normalized growth (locus YBR023C, strain chs3, active compounds read low): 0.969 | normalized growth (locus YBR171W, strain sec66, active compounds read low): 0.991 | normalized growth (locus YBR231C, strain swc5, active compounds read low): 0.938 | normalized growth (locus YBR279W, strain paf1, active compounds read low): 0.947 | normalized growth (locus YCL011C, strain gbp2, active compounds read low): 0.954 | normalized growth (locus YCL016C, strain dcc1, active compounds read low): 0.973 | normalized growth (locus YCL061C, strain MRC1, active compounds read low): 0.96 | normalized growth (locus YCL069W, strain vba3, active compounds read low): 0.989 | normalized growth (locus YCR088W, strain abp1, active compounds read low): 0.993 | normalized growth (locus YDL005C, strain med2, active compounds read low): 0.988 | normalized growth (locus YDL040C, strain nat1, active compounds read low): 0.983 | normalized growth (locus YDR001C, strain nth1, active compounds read low): 0.989 | normalized growth (locus YDR069C, strain doa4, active compounds read low): 0.964 | normalized growth (locus YDR137W, strain rgp1, active compounds read low): 0.886 | normalized growth (locus YDR159W, strain sac3, active compounds read low): 0.933 | normalized growth (locus YDR195W, strain ref2): 0.973 | normalized growth (locus YDR297W, strain sur2, active compounds read low): 0.989 | normalized growth (locus YDR334W, strain swr1, active compounds read low): 0.987 | normalized growth (locus YDR335W, strain msn5, active compounds read low): 0.987 | normalized growth (locus YDR392W, strain spt3, active compounds read low): 0.266 (active) | normalized growth (locus YEL003W, strain gim4, active compounds read low): 0.953 | normalized growth (locus YEL037C, strain rad23, active compounds read low): 0.983 | normalized growth (locus YEL061C, strain CIN8 (second series), active compounds read low): 0.976 | normalized growth (locus YER015W, strain faa2, active compounds read low): 0.989 | normalized growth (locus YER016W, strain bim1, active compounds read low): 0.978 | normalized growth (locus YER111C, strain swi4, active compounds read low): 0.966 | normalized growth (locus YER155C, strain BEM2 (second series), active compounds read low): 0.635 (active) | normalized growth (locus YFR010W, strain ubp6, active compounds read low): 0.96 | normalized growth (locus YGL167C, strain pmr1, active compounds read low): 0.979 | normalized growth (locus YGL173C, strain kem1, active compounds read low): 0.968 | normalized growth (locus YGL227W, strain vid30, active compounds read low): 0.971 | normalized growth (locus YGL240W, strain doc1, active compounds read low): 0.936 | normalized growth (locus YGL253W, strain hxk2, active compounds read low): 0.98 | normalized growth (locus YHR013C, strain ard1, active compounds read low): 0.699 (active) | normalized growth (locus YHR027C, strain rpn1, active compounds read low): 0.992 | normalized growth (locus YHR030C, strain SLT2, active compounds read low): 0.951 | normalized growth (locus YHR079C, strain IRE1, active compounds read low): 0.937 | normalized growth (locus YHR142W, strain chs7, active compounds read low): 0.922 | normalized growth (locus YJL092W, strain hpr5, active compounds read low): 0.988 | normalized growth (locus YJL095W, strain BCK1 (second series), active compounds read low): 0.939 | normalized growth (locus YJL095W, strain BCK1, active compounds read low): 0.977 | normalized growth (locus YJL115W, strain asf1, active compounds read low): 0.99 | normalized growth (locus YJL129C, strain trk1, active compounds read low): 0.925 | normalized growth (locus YJL154C, strain vps35, active compounds read low): 0.991 | normalized growth (locus YJL164C, strain tpk1, active compounds read low): 0.915 (active) | normalized growth (locus YJL166W, strain qcr8, active compounds read low): 0.835 (active) | normalized growth (locus YJL187C, strain SWE1, active compounds read low): 0.978 | normalized growth (locus YJR066W, strain TOR1, active compounds read low): 0.944 | normalized growth (locus YKL160W, strain elf1, active compounds read low): 0.931 | normalized growth (locus YKR026C, strain gcn3, active compounds read low): 0.966 | normalized growth (locus YKR091W, strain srl3, active compounds read low): 0.989 | normalized growth (locus YLL001W, strain dnm1, active compounds read low): 0.976 | normalized growth (locus YLL026W, active compounds read low): 0.949 | normalized growth (locus YLL041C, strain sdh2, active compounds read low): 0.99 | normalized growth (locus YLR027C, strain aat2, active compounds read low): 0.939 | normalized growth (locus YLR113W, strain HOG1, active compounds read low): 0.939 | normalized growth (locus YLR221C, strain rsa3, active compounds read low): 0.889 (active) | normalized growth (locus YLR258W, strain gsy2, active compounds read low): 0.94 | normalized growth (locus YLR262C, strain YPT6 (second series), active compounds read low): 0.816 (active) | normalized growth (locus YLR320W, strain mms22, active compounds read low): 0.81 (active) | normalized growth (locus YLR342W, strain FKS1, active compounds read low): 0.986 | normalized growth (locus YLR357W, strain rsc2, active compounds read low): 0.99 | normalized growth (locus YLR370C, strain arc18, active compounds read low): 0.989 | normalized growth (locus YLR384C, strain iki3, active compounds read low): 0.983 | normalized growth (locus YML120C, strain ndi1, active compounds read low): 0.959 | normalized growth (locus YMR058W, strain fet3, active compounds read low): 0.925 | normalized growth (locus YMR125W, strain sto1, active compounds read low): 0.934 | normalized growth (locus YMR129W, active compounds read low): 0.985 | normalized growth (locus YMR205C, strain PFK2, active compounds read low): 0.841 (active) | normalized growth (locus YMR231W, strain pep5, active compounds read low): 0.985 | normalized growth (locus YNL071W, strain lat1, active compounds read low): 0.621 (active) | normalized growth (locus YNL183C, strain NPR1, active compounds read low): 0.908 | normalized growth (locus YNL209W, strain ssb2, active compounds read low): 0.993 | normalized growth (locus YNL248C, strain rpa49, active compounds read low): 0.999 | normalized growth (locus YNL322C, strain KRE1 (second series), active compounds read low): 0.995 | normalized growth (locus YNR049C, strain mso1, active compounds read low): 0.989 | normalized growth (locus YOR001W, strain rrp6, active compounds read low): 0.974 | normalized growth (locus YOR070C, strain gyp1, active compounds read low): 0.944 | normalized growth (locus YOR080W, strain dia2, active compounds read low): 1 | normalized growth (locus YOR083W, strain WHI5, active compounds read low): 0.96 | normalized growth (locus YOR106W, strain vam3, active compounds read low): 0.927 | normalized growth (locus YOR231W, strain MKK1, active compounds read low): 0.899 | normalized growth (locus YOR265W, strain rbl2, active compounds read low): 0.981 | normalized growth (locus YOR270C, strain vph1, active compounds read low): 0.929 | normalized growth (locus YOR290C, strain snf2, active compounds read low): 0.913 | normalized growth (locus YPL051W, strain arl3, active compounds read low): 0.964 | normalized growth (locus YPL078C, strain atp4, active compounds read low): 0.947 | normalized growth (locus YPL106C, strain sse1, active compounds read low): 1.01 | normalized growth (locus YPL240C, strain hsp82, active compounds read low): 0.991 | normalized growth (locus YPL256C, strain CLN2, active compounds read low): 0.91
